# In PubChem BioAssay (Tox21):
# Values joined by “and” are separate entries in the source; they are usually repeats but may differ in a detail not shown here. Equal entries are not always repeated. Inconclusive results are not listed. Entries that show only a call come without a potency. A structure can be active in one record and inactive in another. Active and inactive are the calls of the source. Unless noted, calls follow the shape of the dose curve; as a rule, active = well fitted curve in the direction sought with a large enough effect in the repeat runs; inconclusive = weak or mixed curves; inactive = no such curve, though single readings can be large; an effect the other way counts as inactive or inconclusive.
# Key:
# [1] = qHTS assay to identify aromatase inhibitors - cell viability counter screen (AID 743084);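 also: cells stimulated with testosterone during compound exposure; nearly all actives have a fitted effect of over 55% in size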; also: potency is read from the fitted curve at half-maximal effect
# [2] = molecular target: Aryl hydrocarbon receptor (Homo sapiens) (UniProt P35869); assay: qHTS assay to identify small molecule that activate the aryl hydrocarbon receptor (AhR) signaling pathway (AID 743085); also: nearly all actives have a fitted effect of over 15% in size; also: potency is read from the fitted curve at half-maximal effect;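 as to activation: HG2L7.5c1 human HepG2 liver cells with stably integrated DRE-driven firefly reporter; series mostly up to about 70 µM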
# Sequence of Aryl hydrocarbon receptor (Homo sapiens) (P35869 whole entry, looked up): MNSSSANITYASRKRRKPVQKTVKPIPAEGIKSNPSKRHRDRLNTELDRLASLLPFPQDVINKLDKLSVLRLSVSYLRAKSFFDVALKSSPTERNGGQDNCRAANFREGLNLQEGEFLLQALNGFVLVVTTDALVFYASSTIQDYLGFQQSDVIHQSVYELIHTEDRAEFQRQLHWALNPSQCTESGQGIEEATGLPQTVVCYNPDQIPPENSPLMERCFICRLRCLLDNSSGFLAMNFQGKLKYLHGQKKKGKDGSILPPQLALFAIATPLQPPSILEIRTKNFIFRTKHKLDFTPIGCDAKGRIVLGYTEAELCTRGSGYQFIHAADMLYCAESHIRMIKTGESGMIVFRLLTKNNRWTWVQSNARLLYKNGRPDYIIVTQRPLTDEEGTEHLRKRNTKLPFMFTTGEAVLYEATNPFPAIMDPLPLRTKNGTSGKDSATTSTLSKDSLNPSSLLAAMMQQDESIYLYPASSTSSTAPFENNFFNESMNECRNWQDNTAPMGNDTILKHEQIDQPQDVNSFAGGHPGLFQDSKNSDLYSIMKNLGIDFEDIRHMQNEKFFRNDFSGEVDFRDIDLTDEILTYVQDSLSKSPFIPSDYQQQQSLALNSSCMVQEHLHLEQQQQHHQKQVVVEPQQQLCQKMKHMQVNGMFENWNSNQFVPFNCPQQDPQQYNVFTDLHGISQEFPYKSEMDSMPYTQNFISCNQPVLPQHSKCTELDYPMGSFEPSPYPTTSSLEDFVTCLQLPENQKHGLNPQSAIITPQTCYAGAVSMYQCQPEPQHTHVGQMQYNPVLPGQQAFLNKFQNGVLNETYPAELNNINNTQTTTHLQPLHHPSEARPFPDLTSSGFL
# Outline: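 HepG2 cells stably carrying a 20-DRE firefly luciferase reporter (HG2L7.5c1) treated with compound for 24 hr at 37C. Luciferase read by ONE-Glo luminescence, with CellTiter-Fluor viability read first.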
# [3] = molecular target: Peroxisome proliferator-activated receptor gamma (Homo sapiens) (UniProt P37231); assay: qHTS assay to identify small molecule agonists of the peroxisome proliferator-activated receptor gamma (PPARg) signaling pathway (AID 743094; active = well fitted activation curve with a large enough effect in the signal ratio in the repeat runs, not every such curve was filed as active; the % refers to the signal ratio)
# Sequence of Peroxisome proliferator-activated receptor gamma (Homo sapiens) (P37231 whole entry, looked up): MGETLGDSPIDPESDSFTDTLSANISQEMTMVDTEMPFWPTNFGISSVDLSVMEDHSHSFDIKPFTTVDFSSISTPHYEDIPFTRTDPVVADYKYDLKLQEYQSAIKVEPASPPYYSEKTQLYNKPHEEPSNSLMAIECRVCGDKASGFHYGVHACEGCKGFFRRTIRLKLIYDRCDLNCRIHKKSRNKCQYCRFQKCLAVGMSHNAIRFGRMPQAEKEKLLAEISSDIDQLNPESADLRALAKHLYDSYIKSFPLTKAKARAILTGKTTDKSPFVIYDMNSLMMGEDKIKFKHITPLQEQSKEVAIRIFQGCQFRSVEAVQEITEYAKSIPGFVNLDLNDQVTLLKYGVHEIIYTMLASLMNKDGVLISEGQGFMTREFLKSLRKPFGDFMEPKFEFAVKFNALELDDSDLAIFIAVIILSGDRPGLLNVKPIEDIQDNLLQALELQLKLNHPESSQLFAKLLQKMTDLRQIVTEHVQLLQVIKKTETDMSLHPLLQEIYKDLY
# Outline: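 Fluorescence-based beta-lactamase readout in HEK293H PPARg UAS-bla cells after 17 h compound exposure (37C) and 1 h B/G FRET substrate incubation at room temperature.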
# [4] = molecular target: Peroxisome proliferator-activated receptor gamma (Homo sapiens) (UniProt P37231); assay: qHTS assay to identify small molecule antagonists of the peroxisome proliferator-activated receptor gamma (PPARg) signaling pathway (AID 743191; calls by dose curve; also: series mostly up to about 63 µM; nearly all actives have a fitted effect of over 30% in size)
# Outline: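 GeneBLAzer PPARg UAS-bla HEK293H cells, 5 h post-plating, exposed to compounds 17 h at 37C. LiveBLAzer B/G FRET substrate added for 1 h at room temperature; beta-lactamase reporter read by fluorescence intensity.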
# [5] = qHTS assay to identify small molecule antagonists of the peroxisome proliferator-activated receptor gamma (PPARg) signaling pathway - cell viability counter screen (AID 743194); also: nearly all actives have a fitted effect of over 55% in size
# Outline: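 Cytotoxicity counter screen in PPARg-bla HEK293H cells, same wells as reporter assay. Compounds plus 50 nM rosiglitazone (final) for 17 h at 37 C, then viability read by CellTiter-Glo luminescence.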
# [6] = qHTS assay for small molecule agonists of the antioxidant response element (ARE) signaling pathway (AID 743202; active = well fitted activation curve with a large enough effect in the signal ratio in the repeat runs, not every such curve was filed as active; the % refers to the signal ratio; also: potency is read from the fitted curve at half-maximal effect)
# Outline: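 HepG2 ARE-bla reporter line, 2,000 cells/well; 5 h preincubation 37 C/5% CO2; compound (DMSO) 16 h 37 C; B/G FRET substrate 2 h RT; fluorescence intensity.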
# [7] = qHTS assay for small molecule agonists of the antioxidant response element (ARE) signaling pathway - cell viability counter screen (AID 743203; calls by dose curve; also: nearly all actives have a fitted effect of over 55% in size)
# Outline: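 Parallel cytotoxicity read-out for the ARE-bla screen: HepG2 reporter cells, 16 hrs with compounds, then CellTiter-Glo luminescence.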
# [8] = qHTS assay for small molecule activators of the heat shock response signaling pathway (AID 743210; active = well fitted activation curve with a large enough effect in the signal ratio in the repeat runs, with a control signal flat, not every such curve was filed as active; the % refers to the signal ratio;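 also: HeLa cells with beta-lactamase reporter driven by heat shock elements; series mostly up to about 63 µM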)
# Outline: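 Beta-lactamase reporter read-out: FRET substrate fluorescence after 2.5 h at RT, following 5 h compound treatment at 37 C of HeLa cells carrying HSE-driven bla reporter; quantitative HTS format.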
# [9] = qHTS assay to identify small molecule agonists of the peroxisome proliferator-activated receptor delta (PPARd) signaling pathway - cell viability counter screen (AID 743211); also: nearly all actives have a fitted effect of over 55% in size
# Outline: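 PPARd-bla HEK293H cells (3000/well) were pre-incubated 5 h at 37 C, then exposed to compound for 17 h at 37 C. After 2 h with LiveBLAzer substrate, CellTiter-Glo was added to the same wells; luminescence read after 30 min at room temperature.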
# [10] = qHTS assay to identify small molecule antagonists of the peroxisome proliferator-activated receptor delta (PPARd) signaling pathway - cell viability counter screen (AID 743213); also: nearly all actives have a fitted effect of over 50% in size
# Outline: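 Luminescence from CellTiter-Glo, added after the bla read and incubated 30 min at room temperature, gives viability of HEK293H PPARd-bla cells exposed to compounds for 17 h at 37 C with 300 nM L165041.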
# [11] = qHTS assay to identify small molecule agonists of the farnesoid-X-receptor (FXR) signaling pathway - cell viability counter screen (AID 743218); also: nearly all actives have a fitted effect of over 45% in size
# Outline: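 Same-well cytotoxicity check on FXR-UAS-bla HEK 293T cells: 5 h attachment, 16 h compound at 37 C, CellTiter-Glo luminescence read at room temperature after 30 min.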
# [12] = qHTS assay to identify small molecule antagonists of the farnesoid-X-receptor (FXR) signaling pathway - cell viability counter screen (AID 743221; active = well fitted cell-killing curve with a large enough effect in the repeat runs, not every such curve was filed as active; also: nearly all actives have a fitted effect of over 50% in size)
# Outline: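 GeneBLAzer FXR-UAS-bla HEK 293T cells, compound plus chenodeoxycholic acid (50 uM final), 16 h at 37 C. CellTiter-Glo added to the same wells after the beta-lactamase read; luminescence read after 30 min at room temperature as viability.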
# [13] = molecular target: Vitamin D3 receptor (Homo sapiens) (UniProt P11473); assay: qHTS assay to identify small molecule agonists of the vitamin D receptor (VDR) signaling pathway (AID 743222; calls by dose curve)
# Sequence of Vitamin D3 receptor (Homo sapiens) (P11473 whole entry, looked up): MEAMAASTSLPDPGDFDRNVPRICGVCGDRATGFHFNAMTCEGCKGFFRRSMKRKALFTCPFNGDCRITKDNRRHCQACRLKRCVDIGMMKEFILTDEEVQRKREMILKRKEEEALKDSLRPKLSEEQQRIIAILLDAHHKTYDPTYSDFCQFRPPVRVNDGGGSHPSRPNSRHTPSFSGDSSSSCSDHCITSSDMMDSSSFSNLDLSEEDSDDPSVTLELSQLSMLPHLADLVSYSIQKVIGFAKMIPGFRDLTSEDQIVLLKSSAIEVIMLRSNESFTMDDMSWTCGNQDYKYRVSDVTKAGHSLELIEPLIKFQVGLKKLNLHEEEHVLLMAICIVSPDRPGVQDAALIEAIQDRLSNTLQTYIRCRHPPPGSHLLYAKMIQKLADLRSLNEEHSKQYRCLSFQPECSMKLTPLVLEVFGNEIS
# Outline: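 Using LiveBLAzer B/G FRET detection, agonism was scored in VDR-bla cells exposed overnight (16 h, 37C) to DMSO-dissolved compounds; substrate incubation was 2 h at room temperature.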
# [14] = molecular target: Vitamin D3 receptor (Homo sapiens) (UniProt P11473); assay: qHTS assay to identify small molecule antagonists of the vitamin D receptor (VDR) signaling pathway (AID 743223; active = well fitted inhibition curve with a large enough effect in the signal ratio in the repeat runs, not every such curve was filed as active; the % refers to the signal ratio)
# Outline: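 VDR-bla cells were treated with compound plus 3 nM final 1alpha,25-dihydroxyvitamin D3 for 16 h at 37C. Beta-lactamase reporter read by B/G FRET substrate fluorescence after 2 h at room temperature. qHTS format.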
# [15] = qHTS assay for small molecule activators of the heat shock response signaling pathway - cell viability counter screen (AID 743209); also: nearly all actives have a fitted effect of over 50% in size
# Outline: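 To flag cytotoxic compounds, HSE-bla HeLa cells plated at 1500 cells/well were dosed for 5 h at 37 C, followed by the reporter FRET read and then CellTiter-Glo, with luminescence recorded 30 min after reagent addition.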
# [16] = qHTS assay to identify small molecule that activate the aryl hydrocarbon receptor (AhR) signaling pathway - cell viability counter screen (AID 743086);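 also: HepG2 liver cells carrying the AhR DRE luciferase reporter; series mostly up to about 70 µM; nearly all actives have a fitted effect of over 45% in size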
# Outline: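 HepG2-AhR-luc (HG2L7.5c1) cells, 4000/well, treated 24 h at 37 C with compound; viability measured as CellTiter-Fluor fluorescence after 30 min in the same wells as the luciferase read.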
# [17] = molecular target: Peroxisome proliferator-activated receptor delta (Homo sapiens) (UniProt Q03181); assay: qHTS assay to identify small molecule agonists of the peroxisome proliferator-activated receptor delta (PPARd) signaling pathway (AID 743212; calls by dose curve)
# Sequence of Peroxisome proliferator-activated receptor delta (Homo sapiens) (Q03181 whole entry, looked up): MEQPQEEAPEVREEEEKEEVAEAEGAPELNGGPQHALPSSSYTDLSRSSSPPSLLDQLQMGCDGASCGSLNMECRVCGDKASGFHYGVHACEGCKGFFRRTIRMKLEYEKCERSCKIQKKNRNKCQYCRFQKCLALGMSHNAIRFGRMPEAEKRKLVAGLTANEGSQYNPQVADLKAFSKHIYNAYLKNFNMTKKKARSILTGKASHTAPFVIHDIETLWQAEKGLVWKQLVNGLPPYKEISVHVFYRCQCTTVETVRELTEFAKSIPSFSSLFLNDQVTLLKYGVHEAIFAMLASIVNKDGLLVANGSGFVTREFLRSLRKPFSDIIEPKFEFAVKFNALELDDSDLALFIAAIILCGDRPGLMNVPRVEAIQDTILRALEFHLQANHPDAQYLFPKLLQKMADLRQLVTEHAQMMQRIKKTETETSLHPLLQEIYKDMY
# Outline: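 Read-out: beta-lactamase FRET fluorescence after 2 h room-temperature incubation with LiveBLAzer B/G substrate. Cells were HEK293H carrying a UAS-bla reporter for PPARd, treated at 37 C with DMSO-dissolved compounds.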
# [18] = molecular target: Peroxisome proliferator-activated receptor delta (Homo sapiens) (UniProt Q03181); assay: qHTS assay to identify small molecule antagonists of the peroxisome proliferator-activated receptor delta (PPARd) signaling pathway (AID 743215; active = well fitted inhibition curve with a large enough effect in the signal ratio in the repeat runs, not every such curve was filed as active; the % refers to the signal ratio;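 also: cells stimulated with agonist L165041 at 300 nM final during compound exposure; series mostly up to about 62 µM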)
# Outline: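 Screen format: qHTS, antagonist mode. HEK293H PPARd-bla cells received compound and 300 nM L165041 (final), 17 h, 37 C. Beta-lactamase detected via FRET substrate fluorescence, 2 h, room temperature.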
# [19] = molecular target: Bile acid receptor (Homo sapiens) (UniProt Q96RI1); assay: qHTS assay to identify small molecule antagonists of the farnesoid-X-receptor (FXR) signaling pathway (AID 743217; active = well fitted inhibition curve with a large enough effect in the signal ratio in the repeat runs, not every such curve was filed as active; the % refers to the signal ratio)
# Sequence of Bile acid receptor (Homo sapiens) (Q96RI1 whole entry, looked up): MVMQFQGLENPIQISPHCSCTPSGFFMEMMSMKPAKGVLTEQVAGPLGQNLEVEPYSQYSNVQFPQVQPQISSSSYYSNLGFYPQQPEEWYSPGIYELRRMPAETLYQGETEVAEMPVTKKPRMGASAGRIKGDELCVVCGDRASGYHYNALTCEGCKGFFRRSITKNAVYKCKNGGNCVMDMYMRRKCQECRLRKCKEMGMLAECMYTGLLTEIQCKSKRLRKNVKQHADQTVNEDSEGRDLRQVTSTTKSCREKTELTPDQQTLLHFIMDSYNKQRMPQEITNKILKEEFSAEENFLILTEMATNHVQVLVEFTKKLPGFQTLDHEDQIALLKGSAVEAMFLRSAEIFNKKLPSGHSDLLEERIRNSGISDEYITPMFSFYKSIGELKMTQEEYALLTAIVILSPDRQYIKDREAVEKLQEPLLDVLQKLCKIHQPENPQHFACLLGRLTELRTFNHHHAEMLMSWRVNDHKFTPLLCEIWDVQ
# Outline: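 Quantitative HTS, beta-lactamase reporter format: FXR-UAS-bla HEK 293T cells co-treated 16 h at 37 °C with compounds and 50 uM final chenodeoxycholic acid, then read by B/G FRET fluorescence.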
# [20] = molecular target: Bile acid receptor (Homo sapiens) (UniProt Q96RI1); assay: qHTS assay to identify small molecule agonists of the farnesoid-X-receptor (FXR) signaling pathway (AID 743220; active = well fitted activation curve with a large enough effect in the signal ratio in the repeat runs, not every such curve was filed as active; the % refers to the signal ratio)
# Outline: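 FXR-UAS-bla HEK 293T cells carrying a UAS-driven beta-lactamase reporter were plated for 5 h at 37C/5% CO2, then exposed to DMSO-dissolved Tox21 10K compounds for 16 h at 37C. A LiveBLAzer B/G FRET substrate was loaded for 2 h at room temperature before fluorescence reading.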
SMILES,Potency [1],Potency [2],outcome [3],outcome [4],outcome [5],Potency [6],outcome [7],outcome [8],outcome [9],outcome [10],outcome [11],outcome [12],outcome [13],outcome [14],outcome [15],Potency [16],outcome [17],outcome [18],Potency [19],outcome [20]
NC(N)=NC(=O)c1nc(Cl)c(N)nc1N,inactive,inactive,inactive,inactive,inactive,inactive and 25.3 µM (active),inactive,inactive,inactive,inactive,inactive,inactive,inactive,inactive,,,,,,
CC(=O)Nc1nnc(S(N)(=O)=O)s1,inactive,inactive,inactive,inactive,inactive,inactive,inactive,inactive,inactive,,inactive,inactive,,,inactive,,,,,
N=C(N)c1ccc(OCCCCCOc2ccc(C(=N)N)cc2)cc1,inactive,,inactive,,inactive,,inactive,inactive,inactive,,inactive,inactive,inactive,inactive,inactive,inactive,inactive,,,
O=C(c1ccccc1)C(O)c1ccccc1 (stereo not drawn),inactive,inactive,inactive,inactive,inactive,inactive,inactive,inactive,inactive,,inactive,inactive,inactive,inactive,,,inactive,inactive,,
O=C1CN(/N=C/c2ccc([N+](=O)[O-])o2)C(=O)N1,30.5 µM (active),inactive,,,inactive,17.2 µM (active) and 26.6 µM (active),,inactive,inactive,inactive,inactive,inactive,inactive,inactive,,,inactive,,,
O=NO,inactive,inactive,,,inactive,inactive,inactive,inactive,inactive,inactive,inactive,inactive,inactive,inactive,,,,,,
O=C(O)c1cccnc1,inactive,inactive,,,inactive,inactive,inactive,inactive,inactive,,inactive,inactive,,,inactive,,,,,
O=C(O)CCCCC(=O)O,inactive,inactive,inactive,,inactive,inactive,inactive,,inactive,,inactive,inactive,inactive,inactive,inactive,,inactive,,inactive,inactive
NS(=O)(=O)c1cc(C(=O)O)c(NCc2ccco2)cc1Cl,inactive,,inactive,,inactive,inactive,inactive,inactive,inactive,,inactive,inactive,inactive,inactive,inactive,,inactive,,,
O=C(O)c1cc(N=Nc2ccc(S(=O)(=O)Nc3ccccn3)cc2)ccc1O,34.5 µM (active) and 30.6 µM (active),inactive,inactive,inactive,inactive,inactive,inactive,inactive,inactive,,inactive,inactive,inactive,inactive,,,inactive,inactive,,
NC(=O)c1cnccn1,inactive,inactive,inactive,inactive,inactive,inactive,inactive,inactive,inactive,,inactive,inactive,inactive,inactive,,,inactive,inactive,,
Nc1ccn([C@H]2CC[C@@H](CO)O2)c(=O)n1,inactive,,inactive,inactive,inactive,inactive,inactive,inactive,inactive,inactive,inactive,inactive,,,inactive,inactive,inactive,inactive,,
Cc1ccc(C)c(OCCCC(C)(C)C(=O)O)c1,inactive,inactive and 48.9 µM (active),,,inactive,inactive,inactive,inactive,inactive,inactive,inactive,inactive,,,,,inactive,inactive,inactive,inactive
CCCN(CCC)S(=O)(=O)c1ccc(C(=O)O)cc1,inactive,inactive,inactive,inactive,inactive,inactive,inactive,inactive,inactive,inactive,inactive,inactive,inactive,inactive,,,inactive,inactive,inactive,inactive
COc1c2occc2cc2ccc(=O)oc12,,,,,inactive,inactive,inactive,,inactive,inactive,inactive,inactive,inactive,inactive,,,,,inactive,inactive
CNC[C@H](O)c1cccc(O)c1,inactive,inactive,,,inactive,inactive,inactive,,inactive,inactive,inactive,inactive,inactive,inactive,,,,,,
O=C1NC(=O)c2ccccc21,inactive,inactive,inactive,inactive,inactive,inactive,inactive,inactive,inactive,,inactive,inactive,inactive,inactive,inactive,,,,inactive,inactive
O=C(O)/C=C\C(=O)O,,,,,inactive,inactive,inactive,inactive,inactive,,inactive,inactive,inactive,inactive,,,inactive,inactive,,
O=c1cc[nH]c(=S)[nH]1,inactive,inactive,inactive,inactive,inactive,inactive,inactive,inactive,inactive,inactive,inactive,inactive,,,,,inactive,inactive,inactive,inactive
NC(N)=O,inactive,,inactive,inactive,inactive,inactive,inactive,inactive,inactive,,inactive,inactive,,,,,inactive,inactive,,
CCCC(O)C(CC)CO (stereo not drawn),inactive,inactive,inactive,inactive,inactive,inactive,inactive,inactive,inactive,,inactive,inactive,,,,,inactive,inactive,,
